# From PubChem BioAssay AID1159580 (chemical genetic matrix, 2015)
# “And” between values parts separate entries of the source, which are not always exact repeats. Equal entries are not always repeated. Hit rate of the full screen: of about 5,500 compounds, about 2,000 (36%) were called active. Another 18% or so got no clear call; they are omitted. Some of the results follow. Values without a mark were called inactive. Cut-off read from the data, not from the text of the source: active = normalized growth mostly below about 0.91 (no sharp cut-off); inconclusive = no clear call, values can overlap the other calls; inactive = mostly above about 0.92.
# Assay: chemical genetic growth profiling, strain panel (AID 1159580);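 note: tested at 20 µM; growth read once vehicle control cultures reached saturation at 30 °C; 1 = growth at the plate median or of vehicle wells; lower values mean less growth of the strain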
# Details: S. cerevisiae deletion strains, growth OD
smiles,measurement,setting,value
CC(NCCC(c1ccccc1)c1ccccc1)c1ccccc1 (configuration not stated),normalized growth,"locus YAL013W, strain DEP1, active compounds read low",0.925
same,normalized growth,"locus YAL021C, strain ccr4, active compounds read low",0.592 (active)
same,normalized growth,"locus YAL026C, strain drs2, active compounds read low",0.47 (active)
same,normalized growth,"locus YAL030W, strain snc1, active compounds read low",0.992
same,normalized growth,"locus YBL061C, strain skt5, active compounds read low",0.934
same,normalized growth,"locus YBR009C, strain hhf1, active compounds read low",0.953
same,normalized growth,"locus YBR021W, strain FUR4, active compounds read low",0.447 (active)
same,normalized growth,"locus YBR023C, strain chs3, active compounds read low",0.799 (active)
same,normalized growth,"locus YBR171W, strain sec66, active compounds read low",1
same,normalized growth,"locus YBR229C, strain ROT2, active compounds read low",0.946
same,normalized growth,"locus YBR231C, strain swc5, active compounds read low",0.944
same,normalized growth,"locus YBR279W, strain paf1, active compounds read low",0.893 (active)
same,normalized growth,"locus YCL011C, strain gbp2, active compounds read low",0.97
same,normalized growth,"locus YCL016C, strain dcc1, active compounds read low",0.964
same,normalized growth,"locus YCL029C, strain bik1, active compounds read low",0.975
same,normalized growth,"locus YCL061C, strain MRC1, active compounds read low",1.02
same,normalized growth,"locus YCL069W, strain vba3, active compounds read low",1.01
same,normalized growth,"locus YCR088W, strain abp1, active compounds read low",1.02
same,normalized growth,"locus YDL005C, strain med2, active compounds read low",1.03
same,normalized growth,"locus YDL035C, strain GPR1, active compounds read low",0.908
same,normalized growth,"locus YDL040C, strain nat1, active compounds read low",0.991
same,normalized growth,"locus YDL074C, strain BRE1, active compounds read low",0.831
same,normalized growth,"locus YDL101C, strain DUN1, active compounds read low",0.971
same,normalized growth,"locus YDL134C, strain PPH21, active compounds read low",0.968
same,normalized growth,"locus YDL185W, strain tfp1, active compounds read low",0.959
same,normalized growth,"locus YDL192W, strain arf1, active compounds read low",0.985
same,normalized growth,"locus YDR001C, strain nth1, active compounds read low",1.01
same,normalized growth,"locus YDR069C, strain doa4, active compounds read low",0.57 (active)
same,normalized growth,"locus YDR101C, strain arx1, active compounds read low",0.994
same,normalized growth,"locus YDR137W, strain rgp1, active compounds read low",0.981
same,normalized growth,"locus YDR150W, strain NUM1, active compounds read low",0.97
same,normalized growth,"locus YDR159W, strain sac3, active compounds read low",1.09
same,normalized growth,"locus YDR162C, strain NBP2, active compounds read low",0.936
same,normalized growth,"locus YDR195W, strain ref2",1.28 [resistant] (active)
same,normalized growth,"locus YDR297W, strain sur2, active compounds read low",1.01
same,normalized growth,"locus YDR318W, strain mcm21, active compounds read low",0.952
same,normalized growth,"locus YDR334W, strain swr1, active compounds read low",1.01
same,normalized growth,"locus YDR335W, strain msn5, active compounds read low",1
same,normalized growth,"locus YDR388W, active compounds read low",0.328 (active)
same,normalized growth,"locus YDR392W, strain spt3, active compounds read low",0.93
same,normalized growth,"locus YDR502C, strain sam2, active compounds read low",0.964
same,normalized growth,"locus YEL003W, strain gim4, active compounds read low",0.988
same,normalized growth,"locus YEL037C, strain rad23, active compounds read low",0.98
same,normalized growth,"locus YEL061C, strain CIN8 (second series), active compounds read low",1
same,normalized growth,"locus YEL061C, strain CIN8, active compounds read low",0.987
same,normalized growth,"locus YER015W, strain faa2, active compounds read low",0.9 (active)
same,normalized growth,"locus YER016W, strain bim1, active compounds read low",1
same,normalized growth,"locus YER110C, active compounds read low",0.978
same,normalized growth,"locus YER111C, strain swi4, active compounds read low",1.01
same,normalized growth,"locus YER155C, strain BEM2 (second series), active compounds read low",0.978
same,normalized growth,"locus YER155C, strain BEM2, active compounds read low",0.999
same,normalized growth,"locus YER167W, strain BCK2, active compounds read low",0.964
same,normalized growth,"locus YFR010W, strain ubp6, active compounds read low",0.559 (active)
same,normalized growth,"locus YGL078C, strain dbp3, active compounds read low",0.977
same,normalized growth,"locus YGL086W, strain mad1, active compounds read low",0.96
same,normalized growth,"locus YGL167C, strain pmr1, active compounds read low",1.01
same,normalized growth,"locus YGL173C, strain kem1, active compounds read low",0.971
same,normalized growth,"locus YGL227W, strain vid30, active compounds read low",1
same,normalized growth,"locus YGL240W, strain doc1, active compounds read low",1.05
same,normalized growth,"locus YGL248W, strain PDE1, active compounds read low",0.979
same,normalized growth,"locus YGL253W, strain hxk2, active compounds read low",0.868 (active)
same,normalized growth,"locus YGR078C, strain PAC10, active compounds read low",0.909
same,normalized growth,"locus YGR135W, strain pre9, active compounds read low",0.832 (active)
same,normalized growth,"locus YGR229C, strain SMI1, active compounds read low",0.623 (active)
same,normalized growth,"locus YGR252W, strain gcn5, active compounds read low",0.679 (active)
same,normalized growth,"locus YHR013C, strain ard1, active compounds read low",0.655 (active)
same,normalized growth,"locus YHR027C, strain rpn1, active compounds read low",0.944
same,normalized growth,"locus YHR030C, strain SLT2, active compounds read low",0.974 and 0.983
same,normalized growth,"locus YHR079C, strain IRE1 (second series), active compounds read low",0.99
same,normalized growth,"locus YHR079C, strain IRE1, active compounds read low",0.982
same,normalized growth,"locus YHR094C, strain hxt1, active compounds read low",0.991
same,normalized growth,"locus YHR129C, strain ARP1, active compounds read low",0.974
same,normalized growth,"locus YHR142W, strain chs7, active compounds read low",0.802 (active)
same,normalized growth,"locus YHR200W, strain rpn10, active compounds read low",0.99
same,normalized growth,"locus YIL066C, strain RNR3, active compounds read low",0.948
same,normalized growth,"locus YIL073C, strain SPO22, active compounds read low",1.14
same,normalized growth,"locus YIL125W, strain kgd1, active compounds read low",0.989
same,normalized growth,"locus YIR030C, strain dcg1, active compounds read low",0.978
same,normalized growth,"locus YJL092W, strain hpr5, active compounds read low",0.986
same,normalized growth,"locus YJL095W, strain BCK1 (second series), active compounds read low",0.901 (active)
same,normalized growth,"locus YJL095W, strain BCK1, active compounds read low",0.824 and 0.989
same,normalized growth,"locus YJL115W, strain asf1, active compounds read low",1
same,normalized growth,"locus YJL129C, strain trk1, active compounds read low",1
same,normalized growth,"locus YJL134W, strain LCB3, active compounds read low",0.988
same,normalized growth,"locus YJL154C, strain vps35, active compounds read low",0.998
same,normalized growth,"locus YJL164C, strain tpk1, active compounds read low",0.922
same,normalized growth,"locus YJL166W, strain qcr8, active compounds read low",0.914
same,normalized growth,"locus YJL168C, strain set2, active compounds read low",0.991
same,normalized growth,"locus YJL187C, strain SWE1 (second series), active compounds read low",0.931
same,normalized growth,"locus YJL187C, strain SWE1, active compounds read low",0.978
same,normalized growth,"locus YJR043C, strain POL32, active compounds read low",1
same,normalized growth,"locus YJR066W, strain TOR1, active compounds read low",0.903
